Out of some 350,000 compounds screened, about 450 (0.13%) were called active. No rule for the calls is given here. These entries were drawn from the full list. Results with a measured potency or affinity are listed apart.
Assay: inhibitors of VEEV TC-83 cytopathic effect, confirmation, Vero cells (AID 588727)
Conditions: VEEV TC-83 cytopathic effect inhibition, at 20 µM
[1] = stronger effect = higher value unless noted

SMILES: OC(COCc1cccs1)CN1CCN(c2cccc(Cl)c2)CC1 (stereo not drawn)
- inhibition [1]: inactive

SMILES: Cc1ccc(C(=O)C=CC=Cc2ccccc2)cc1
- inhibition [1]: inactive

SMILES: Cc1ccc(/C=C/C(=O)c2ccccc2)cc1
- inhibition [1]: inactive

SMILES: CCCCn1cnc2c(SCc3ccccc3Cl)nc(N)nc21
- inhibition [1]: 6.5% (inactive)

SMILES: OCCn1cnc2c(SCc3ccccc3)ncnc21
- inhibition [1]: 6.32% (inactive)

SMILES: CC(C)Cn1cnc2c(SCc3ccccc3Cl)nc(N)nc21
- inhibition [1]: 9.3% (inactive)

SMILES: Cn1cnc2c(SCc3ccccc3)ncnc21
- inhibition [1]: inactive

SMILES: CCC(C(=O)NCCCN1CCCC1=O)n1c2ccccc2c2nc(=O)cc(C)n21 (stereo not drawn)
- inhibition [1]: inactive

SMILES: CC(C)C(C)NC(=O)CN1C(=O)NC(C)(c2ccc3ccccc3c2)C1=O (stereo not drawn)
- inhibition [1]: inactive

SMILES: COCCn1c(SCC(=O)Nc2ccc(Cl)cn2)nc2ccccc21
- inhibition [1]: 2.54% (inactive)

SMILES: COc1ccc(-n2c(SC(C)C(=O)Nc3ncc(Cl)cc3Cl)nc3ccccc32)cc1 (stereo not drawn)
- inhibition [1]: 8.08% (inactive)

SMILES: CC(Sc1nnc(-c2ccccc2)c(-c2ccccc2)n1)C(=O)Nc1ncc(Cl)cc1Cl (stereo not drawn)
- inhibition [1]: 0.85% (inactive)

SMILES: Cc1cc(SCC(=O)Nc2ncc(Cl)cc2Cl)nc2ccccc12
- inhibition [1]: 0.95% (inactive)

SMILES: CCN(CC)S(=O)(=O)c1ccc(NN=c2c(=O)c3ccccc3c2=O)cc1
- inhibition [1]: 0.93% (inactive)

SMILES: CCOC(=O)C1(CCOC)CCN(C(=O)Cc2ccsc2)CC1
- inhibition [1]: 0.57% (inactive)

SMILES: CCOC(=O)c1cn(Cc2ccccc2)nc1-c1ccccc1
- inhibition [1]: inactive

SMILES: Cc1cccc(-n2c(C)cc(/C=N\NC(=O)c3ccco3)c2C)c1
- inhibition [1]: 1.2% (inactive)

SMILES: Cc1cc(/C=N\NC(=O)c2cccs2)c(C)n1-c1ccc2ncccc2c1
- inhibition [1]: 11.1% (inactive)

SMILES: COCCOC1CCN(C(=O)c2cc(COc3ccc(F)cc3F)on2)CC1
- inhibition [1]: 1.37% (inactive)

SMILES: CCOC(=O)c1c(SC)n(-c2ccccc2)c(=S)n(-c2ccccc2)c1=O
- inhibition [1]: 0.87% (inactive)

SMILES: CCOC(=O)c1c2c(c(=S)n(-c3ccccc3)c1N)CCC2
- inhibition (stronger effect = higher value): 4.5% (inactive)
- inhibition (measured here: 10K pilot screen inhibition, stronger effect = higher value): 3.38%

SMILES: COc1ccc(CSC(=N)N)cc1[N+](=O)[O-]
- inhibition [1]: 4.91% (inactive)

SMILES: CCOc1ccc(CSC(=N)N)cc1[N+](=O)[O-]
- inhibition [1]: 9.41% (inactive)

SMILES: Nc1nc(N)nc(-c2cccc(Cl)c2)n1
- inhibition [1]: 1.28% (inactive)

SMILES: COc1ccccc1CN1CCN(C(=O)c2cccc3ccccc23)CC1
- inhibition [1]: inactive

SMILES: Cc1cc2occ(CC(=O)Nc3nccs3)c2cc1C(C)C
- inhibition [1]: 0.63% (inactive)

SMILES: Cc1ccc2c(CC(=O)Nc3nc(C)cs3)coc2c1
- inhibition [1]: 5.51% (inactive)

SMILES: Cc1c(N(C)S(=O)(=O)c2cccc(C(=O)NCC3CCCO3)c2)c(=O)n(-c2ccccc2)n1C (stereo not drawn)
- inhibition [1]: 1.98% (inactive)

SMILES: NC(=O)C1CCN(C(=O)c2cc(S(=O)(=O)N3CCOCC3)c(Cl)cc2Cl)CC1
- inhibition [1]: 0.6% (inactive)

SMILES: Cc1nn(-c2ccc(C(=O)O)cc2)c(=O)c2ccccc12
- inhibition [1]: 0.65% (inactive)

SMILES: COc1ccc(CCNC(=O)CSc2nc(=O)[nH]c3c2CCC3)cc1OC
- inhibition [1]: 0.77% (inactive)

SMILES: COc1ccc(CC(=O)OCC(=O)Nc2ncc(Cl)c(C)c2Cl)cc1
- inhibition [1]: 5.2% (inactive)

SMILES: COc1ccccc1/C=C/C(=O)c1ccccc1
- inhibition [1]: 26.1% (inactive)

SMILES: COc1ccccc1/C=C/C(=O)c1ccc(Cl)cc1
- inhibition [1]: inactive

SMILES: COc1ccccc1C(=O)N(Cc1ccco1)C1CCS(=O)(=O)C1 (stereo not drawn)
- inhibition [1]: 0.87% (inactive)

SMILES: CCCCNC(=O)[C@@H]1CCCN1S(=O)(=O)c1cccc2cccnc12
- inhibition [1]: inactive

SMILES: O=C(Cc1ccc(NC(=O)C2CCN(C(=O)c3ccccc3)CC2)cc1)Nc1cccc(C(=O)N2CCCC2)c1
- inhibition [1]: inactive

SMILES: O=C(Nc1cccc2ccccc12)N(c1ccccc1)c1ccccc1
- inhibition [1]: inactive

SMILES: Cc1ccnc(NS(=O)(=O)c2ccc(NC(=O)c3ccc(C)o3)cc2)n1
- inhibition [1]: 0.84% (inactive)

SMILES: Cc1sc2nc(CN(Cc3cccs3)C(=O)NC3CCCCC3)[nH]c(=O)c2c1C
- inhibition [1]: 6.2% (inactive)

SMILES: CNC[C@H](Cc1ccccc1)NC[C@@H](Cc1cccc2ccccc12)NCCc1ccc(C)cc1
- inhibition [1]: inactive

SMILES: CC[C@@H](C)[C@H](CNC)NC[C@@H](Cc1cccc2ccccc12)NCCc1cccc(C(F)(F)F)c1
- inhibition [1]: 0% [measured here: 10K pilot screen inhibition, stronger effect = higher value]
- outcome [1]: inactive

SMILES: COc1ccc(/C=N\NC(=O)c2ccccc2OC)cc1COc1ccccc1C
- inhibition [1]: 10.1% (inactive)

SMILES: Cc1ccc(-c2nc(SC(C)C(=O)c3c(N)n(C)c(=O)n(C)c3=O)n[nH]2)cc1 (stereo not drawn)
- inhibition [1]: 10.2% (inactive)

SMILES: CCC(=O)N1c2ccc(S(=O)(=O)CCC(=O)NCc3cccs3)cc2CC1C (stereo not drawn)
- inhibition [1]: 1.31% (inactive)

SMILES: O=C(NCC(Cl)c1ccc2ccccc2c1)c1c(F)cccc1F (stereo not drawn)
- inhibition [1]: inactive

SMILES: Cc1cc(-c2nnc(SCC(=O)Nc3ccccc3C(F)(F)F)n2N)n[nH]1
- inhibition [1]: 1.16% (inactive)

SMILES: COc1cc(CNCCSc2nnnn2C)cc(Br)c1OCc1ccccc1F
- inhibition [1]: inactive

SMILES: COc1ccc(/C=C/C(=O)c2ccc3ccccc3c2O)cc1CN1CCOCC1
- inhibition [1]: 2% (inactive)

SMILES: COc1ccc(C(=O)/C=C/c2ccc(OC)c(Cn3nnc4ccccc43)c2)cc1
- inhibition [1]: 30.9% (inactive)

SMILES: COc1ccc(/C=C/C(=O)c2ccccc2O)cc1CN1CCOCC1
- inhibition [1]: 6.83% (inactive)

SMILES: COc1ccc(/C=C/C(=O)C23CC4CC(CC(C4)C2)C3)cc1CN1CCOCC1
- inhibition [1]: 6.32% (inactive)

SMILES: CCC1(C)NC(=O)N(CC(=O)NCC(=O)Nc2c(C)cc(C)cc2C)C1=O (stereo not drawn)
- inhibition [1]: inactive

SMILES: O=C(CSc1ncnc2c1cnn2-c1ccccc1)NC1CCCC1
- inhibition [1]: 4.66% (inactive)

SMILES: Cc1nn(-c2ccccn2)c2nc(-c3cccs3)cc(C(=O)NCc3ccco3)c12
- inhibition [1]: 8.96% (inactive)

SMILES: CCC(=O)N1CCc2cc(S(=O)(=O)N3CCN(c4ccccc4)CC3)ccc21
- inhibition [1]: 0.73% (inactive)

SMILES: CC(C)[C@H](NS(=O)(=O)c1ccccc1)C(=O)OCC(=O)Nc1cccc(S(N)(=O)=O)c1
- inhibition [1]: 3.51% (inactive)

SMILES: CS(=O)(=O)N1CCN(c2ccc([N+](=O)[O-])c(NCCN3CCOCC3)c2)CC1
- inhibition [1]: 0.31% (inactive)

SMILES: CC(C)c1ccc(Nc2ncccc2C(=O)O)cc1
- inhibition [1]: 7.46% (inactive)

SMILES: COc1ccc(Nc2ncccc2C(=O)O)cc1
- inhibition [1]: inactive

SMILES: CC[C@@]1(C(=O)OC)N[C@H](CN(C)C(=O)Nc2ccc(OC)cc2)[C@@H]2C(=O)N(C)C(=O)[C@@H]21
- inhibition [1]: inactive
